Screening data (PubChem)
Compounds with a hit are over-represented: about 3.4% of the library has one in this group of screens.
PAFAH1B2 inh = PAFAH1B2 (human) inhibition | recombinant PAFAH1B2, FP-rhodamine activity probe, fluorescence polarization | P68402 | inhibition, % at 3.39 µM | hit rate 1.2% among 340,000;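 active = inhibition above the mean of all tested compounds plus 3 SD, cut at about 24% in these data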;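 also: 0% = enzyme with DMSO and 100% = wells lacking PAFAH1B2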
Target sequence (P68402 whole entry, looked up): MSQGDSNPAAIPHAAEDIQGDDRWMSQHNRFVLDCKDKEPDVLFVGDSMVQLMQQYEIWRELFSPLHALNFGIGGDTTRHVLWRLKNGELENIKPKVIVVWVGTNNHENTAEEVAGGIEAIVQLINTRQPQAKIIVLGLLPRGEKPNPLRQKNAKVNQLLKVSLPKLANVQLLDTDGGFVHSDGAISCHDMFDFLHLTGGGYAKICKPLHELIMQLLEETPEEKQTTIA
PAFAH1B3 inh = inhibitors of human PAFAH1B3. AID 492972. hit rate 0.28% among 340,000. recombinant PAFAH1B3, FP-rhodamine probe, fluorescence polarization. inhibition, % at 3.39 µM. Q15102;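 active = inhibition above the screen-wide average of all tested compounds plus 3 SD, cut at about 25% in these data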;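 also: 0% = enzyme with DMSO only and 100% = wells lacking PAFAH1B3 protein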
pPAFAH inh = inhibitors of human plasma PAF acetylhydrolase (pPAFAH) | Q13093 | recombinant pPAFAH, FP-rhodamine probe fluorescence polarization | inhibition, % at 3.39 µM | hit rate 1.5% among 330,000;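 active = inhibition above the mean inhibition across the screen plus 3 SD, cut at about 25% in these data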;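 also: inhibitors block binding of the rhodamine activity-based probe so polarization drops; 0% = enzyme with DMSO and 100% = wells lacking pPAFAH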
PP1 counter = PP1-alpha (human) inhibition in PP5 counter-screen. P62136. purified PP1alpha, OMFP fluorescence. inhibition, % at 6.7 µM. hit rate 0.9% among 320,000;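 active = inhibition above the mean inhibition of all tested compounds plus 3 SD, computed separately for each screening campaign, cut at about 15% in these data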
Target sequence (P62136 whole entry, looked up): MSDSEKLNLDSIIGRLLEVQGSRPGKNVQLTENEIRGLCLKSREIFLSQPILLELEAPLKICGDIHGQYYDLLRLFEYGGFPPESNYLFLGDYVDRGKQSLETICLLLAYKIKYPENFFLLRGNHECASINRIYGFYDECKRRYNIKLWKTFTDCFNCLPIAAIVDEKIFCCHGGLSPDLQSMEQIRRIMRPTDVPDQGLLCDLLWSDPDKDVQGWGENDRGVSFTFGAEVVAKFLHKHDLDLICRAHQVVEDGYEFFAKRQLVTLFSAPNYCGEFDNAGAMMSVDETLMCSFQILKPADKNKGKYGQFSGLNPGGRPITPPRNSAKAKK
PAFAH2 FP inh = inhibitors of human PAFAH2 | hit rate 0.99% among 340,000 | Q99487 | inhibition, % at 3.39 µM | recombinant PAFAH2, FP-rhodamine activity probe, fluorescence polarization;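 active = inhibition above the mean over all tested compounds plus 3 SD, cut at about 30% in these data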;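 also: inhibitors block probe labeling of enzyme so polarization drops; 0% = enzyme with DMSO and 100% = wells lacking PAFAH2 protein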
PP5 primary = blocks human protein phosphatase 5 activity | P53041 | purified PP5c, OMFP substrate fluorescence | inhibition, % at 6.7 µM | hit rate 0.18% among 320,000 | AID 1987;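 active = inhibition above the campaign's mean inhibition across all tested compounds plus 3 SD, cut at about 9.5% in these data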;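 also: 0% = DMSO only and 100% = 100 µM cantharidin control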
An asterisk follows results filed as active; nt = not tested or not shown.

SMILES | PAFAH1B2 inh | PAFAH1B3 inh | pPAFAH inh | PP1 counter | PAFAH2 FP inh | PP5 primary
CCN(CC(=O)Nc1ccc(OC)cc1)C(=O)c1ccc2[nH]c3c(c2c1)CC(C)CC3 (stereo not drawn) | 27* | 3 | 4 | -1 | 4 | 4
CCC1(CC)Cc2ccccc2C2=C(C(=O)N3CCCCC3)C(=O)C(=O)N21 | 17 | 4 | 3 | 4 | 4 | 0
Cc1[nH]c2ccccc2c1/C=N/NC(=O)c1cc(-c2cccs2)[nH]n1 | 11 | 22 | 27* | 2 | 14 | 6
COc1cc2[nH]c(C(=O)N3CCc4ccccc4C3)cc2c(OC)c1OC | 4 | 3 | 11 | 5 | 3 | 2
COc1ccccc1N1CCN(Cc2cc(Br)c(O)c3ncccc23)CC1 | 4 | 9 | 30* | 9 | 10 | 7
COc1ccccc1NC(=O)NC1CCCc2ccccc21 (stereo not drawn) | -4 | -10 | 3 | -3 | 8 | 2
Cc1ccc(S(=O)(=O)N(C)C)cc1NC(=O)COC(=O)C1(c2ccccc2)CC1 | 12 | 2 | 4 | 1 | 7 | 1
CCc1cc(=O)oc2c3c(cc(OCC(=O)NCCCC(=O)O)c12)OC(C)(C)CC3 | 2 | 12 | 32* | 1 | 39* | 3
Cc1c(C(=O)NNC(=S)Nc2ccc(S(N)(=O)=O)cc2)oc2ccccc12 | 9 | 14 | 28* | 0 | 2 | 2
O=C1C=CC(=O)c2c(O)c(N3CCN(CCOCCO)CC3)c(Br)c(O)c21 | 44* | 62* | nt | nt | 59* | nt
CCOC(=O)Cn1c(=NC(=O)CSC(C)=O)sc2ccccc21 | 2 | -7 | 2 | 0 | 9 | -2
NS(=O)(=O)c1ccc(NCCCn2ccnc2)c([N+](=O)[O-])c1 | -1 | -1 | 3 | 1 | 2 | 0
CCn1c(C)c(C(C)=O)c(NCc2ccccc2)nc1=S | 15 | 3 | 26* | 2 | 4 | -1
COc1cc2cc3c(N)c(C(=O)NCc4ccco4)sc3nc2cc1OC | -2 | 9 | 24 | 1 | 0 | 3
CCCCC[C@@H]1C=C(C(=O)O)[C@H](c2ccc(CC)cc2)N1S(=O)(=O)c1ccc(C)cc1 | 17 | 6 | -6 | nt | 1 | nt
COc1cc(NC(=O)CSc2nnnn2Cc2ccc3c(c2)OCO3)cc(OC)c1 | 1 | 4 | 5 | 2 | -5 | 1
COc1ccc(-c2nc3ccc(C)cn3c2NCc2ccccc2)cc1SC1CCCCC1 | 0 | 2 | 10 | 17* | 17 | 3
Cc1ccc(OCC(=O)Nc2ccc(N3CCCC3)cc2)cc1C | 3 | 11 | 30* | 13 | 16 | 0
CCOC(=O)CC(=O)CSc1nc(-c2ccccc2)cc(-c2ccccc2)c1C#N | 2 | -12 | 23 | 17* | -4 | 1
O=C(NNS(=O)(=O)c1ccc(Cl)cc1)c1cc(-c2ccccc2)nc2ccccc12 | 60* | 1 | 9 | -1 | 0 | 1
O=C(COC(=O)c1cccc(S(=O)(=O)N2CCN(c3ccccc3)CC2)c1)NCc1ccco1 | 5 | 9 | 26* | 3 | 15 | 2
CSc1nc(N(CCO)CCO)c2sc3nc(-c4ccco4)c4c(c3c2n1)CCC4 | 6 | 15 | nt | nt | 31* | nt
O=C1N[C@@H](Cc2ccccc2)C(=O)N2[C@@H]3N(S(=O)(=O)c4ccccc4)c4ccccc4[C@]3(Br)C[C@@H]12 | -1 | 5 | 3 | -2 | -6 | 0
Cc1nnc(NC(=O)c2ccc(S(=O)(=O)N3CCCCC3C)cc2)o1 (stereo not drawn) | 5 | 6 | -2 | 13 | 4 | 5
N#Cc1c(N(CCO)CCO)nc(N)c2c(N)nc3c(c12)CC(=O)N3Cc1cccs1 | 8 | 12 | 26* | 2 | 12 | 4
SMILES | PAFAH1B2 inh | PAFAH1B3 inh | pPAFAH inh | PP1 counter | PAFAH2 FP inh | PP5 primary
O=C(O)c1ccc(-c2ccc(/C=C3\NC(=O)N(Cc4ccc(Cl)cc4)C3=O)o2)cc1 | 7 | 12 | nt | nt | 14 | nt
Cc1ccc(C(=O)OCC(=O)Nc2sc3c(c2C#N)CCCC3)cc1NC(=O)c1ccco1 | -3 | -25 | 21 | 11 | 13 | -1
CC(C)Cn1c(C23CC4CC(CC(C4)C2)C3)n[nH]c1=S | 28* | -1 | -2 | 6 | 5 | 2
Cc1ccc2c(c1)C1C=CCC1C(C(=O)O)N2 (stereo not drawn) | nt | nt | 61* | 20* | nt | 0
Cc1ccccc1Cc1c(C)nc2nc(SCC(=O)NCc3ccco3)nn2c1C | 5 | 13 | 8 | -1 | 6 | 0
Cc1ccc(NC(=O)COc2ccc3c(c2)OCO3)c(Cl)c1 | 0 | -2 | 1 | -1 | -4 | 0
CCc1noc(C)c1C(=O)OCC(=O)N(CC)c1c(N)n(Cc2ccccc2)c(=O)[nH]c1=O | 0 | 6 | 4 | -6 | 0 | 3
Cc1onc(-c2ccccc2)c1C(=O)Nc1ncc([N+](=O)[O-])s1 | 12 | 6 | 6 | 2 | 4 | 0
COc1ccnc(N2CCN(c3ccc(Cl)cc3)CC2)c1C#N | 24* | 5 | -4 | 1 | 7 | 2
CC(C)(C)c1ccc(NC(=O)COC(=O)c2ccc(NS(=O)(=O)c3ccc(F)c(F)c3)cc2)cc1 | -6 | -9 | 31* | 3 | 24 | 4
CCC1CN(C(=O)NCc2ccccc2)c2cc(C)ccc2O1 (stereo not drawn) | 36* | 50* | nt | nt | 71* | nt
O=C(NNC(=O)c1cc2cc(Br)ccc2oc1=O)c1ccc(O)cc1 | 0 | 10 | 13 | -7 | 9 | 3
CCCn1nc(NS(=O)(=O)c2cccc3nonc23)c2cc3cc(C)ccc3nc21 | 8 | 9 | 17 | 4 | 11 | 0
Cc1ccc(NC(=O)c2cccc(NC(=O)CCC(=O)O)c2)cc1C | 4 | 3 | -4 | 2 | 3 | 3
Cc1cccc(N2CCN(C(=O)N3CCCCC3)CC2)c1C | -3 | 8 | 29* | -4 | 23 | 2
COC(=O)c1nc2ccc(C)cn2c1F | -5 | 4 | -6 | -1 | 10 | 1
COc1ccc(Cl)cc1-n1c(=S)sc2c(=O)[nH]c(SCC(=O)C(C)(C)C)nc21 | 10 | 15 | 12 | 17* | 7 | 3
CC(C)c1ccc(/C=N/n2c(-c3ccccc3)n[nH]c2=S)cc1 | 4 | 12 | 25* | 7 | 10 | 1
O=C(O)c1cccc(-n2c(O)c(C=C3N=c4ccccc4=N3)sc2=S)c1 | 5 | 5 | 29* | 0 | 3 | -1
Cc1cccc(NC(=O)CN2C(=O)S/C(=C\c3cc(C)n(C)c3C)C2=O)c1 | -1 | -2 | 6 | 16* | -2 | -2
CC1CC(NS(=O)(=O)c2cccs2)CC(C)(C)C1 (stereo not drawn) | 29* | 15 | -3 | 3 | 8 | -1
CCNc1ccccc(C(=O)/C=C/c2ccc3c(c2)OCO3)c1=O | 5 | 8 | 32* | 9 | 30* | 2
